Whole data set: some 5,000 sequences, median “log2 normalized fluorescence” near 0.089, cut for the highest 2% near 0.81. This is one part of a sample in which the highest values are shown more often than they occur.
These sequences were tested against MYC (p64);MAX (p21), in MYC:MAX (human;human, UniProt P01106-1;P61244-2 1-439;1-151, |) (assay: protein-binding microarray (anti-MAX antibody); PBM: 15 mM Tris-HCl pH 7.5, 100 mM KCl, 0.075% NP40, 7.5 mM beta-mercaptoethanol, 375 ng/ul BSA, 8 ng/ul poly(dA-dT):(dA-dT), 550 ng complex, 60 min, room tempe; high values mean tight binding). Conditions: protein: recombinant;recombinant; tags: 6xHis;6xHis; copies: 1;1; label: 3' end of printed strand (linker) attached to glass slide; dsDNA, one strand shown.
Procedure, shortened: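 For each of ~5000 unique double-stranded 12-nt sequences, spotted in triplicate on a custom Agilent glass array, binding of His-tagged human MYC:MAX or MAX:MAX dimers is reported as log2 normalized fluorescence. The dimers (550 ng, E. coli-expressed) were incubated for 60 min at room temperature in Tris-KCl buffer, pH 7.5, with NP40, BSA and poly(dA-dT) competitor. Detection used anti-MAX and secondary antibodies with a 543 nm scan.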

Sequence of MYC (p64);MAX (p21), in MYC:MAX (P01106 16-454, chain 1 of 2): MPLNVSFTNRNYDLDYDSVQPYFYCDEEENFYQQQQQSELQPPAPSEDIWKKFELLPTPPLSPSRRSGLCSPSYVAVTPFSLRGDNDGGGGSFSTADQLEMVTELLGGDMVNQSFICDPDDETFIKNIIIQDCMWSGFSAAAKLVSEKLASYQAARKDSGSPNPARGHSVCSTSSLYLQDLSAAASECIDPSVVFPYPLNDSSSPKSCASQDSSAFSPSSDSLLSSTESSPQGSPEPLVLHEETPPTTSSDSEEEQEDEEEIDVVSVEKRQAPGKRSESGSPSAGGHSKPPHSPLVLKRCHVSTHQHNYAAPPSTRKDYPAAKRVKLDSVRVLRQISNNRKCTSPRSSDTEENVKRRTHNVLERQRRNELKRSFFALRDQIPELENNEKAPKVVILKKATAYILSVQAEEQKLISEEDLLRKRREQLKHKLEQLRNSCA
Sequence of MYC (p64);MAX (p21), in MYC:MAX (P61244 other isoform, or with tags, fused parts or gaps |, chain 2 of 2): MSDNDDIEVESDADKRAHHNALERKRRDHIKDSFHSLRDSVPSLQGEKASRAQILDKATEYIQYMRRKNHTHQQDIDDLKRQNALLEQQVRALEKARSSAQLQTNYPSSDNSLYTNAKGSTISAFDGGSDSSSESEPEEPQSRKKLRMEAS

Sequence	binding signal
CCGGCTGGGGCGTGGTATTAATAGCTAAGATTACTATATCGACG	0.471 log2 normalized fluorescence
CCGGCTGATCCCCCGTATTAATAGCTAAGATTACTATATCGACG	0.0512 log2 normalized fluorescence
CCGGCAGCCACGTGGTATTAATAGCTAAGATTACTATATCGACG	0.908 log2 normalized fluorescence
CCGGCTGACGACACGTATTAATAGCTAAGATTACTATATCGACG	0.2 log2 normalized fluorescence
CCGGCTGAAGGACTGTATTAATAGCTAAGATTACTATATCGACG	0.0114 log2 normalized fluorescence
CCGGCTGTCACGTGCTATTAATAGCTAAGATTACTATATCGACG	0.591 log2 normalized fluorescence
CCGGCTGACACGTGAGATTAATAGCTAAGATTACTATATCGACG	0.826 log2 normalized fluorescence
CCGGCTGAACATGGGTATTAATAGCTAAGATTACTATATCGACG	0.288 log2 normalized fluorescence
CCGGCAGACACGTGTTATTAATAGCTAAGATTACTATATCGACG	0.993 log2 normalized fluorescence
CCGGCTACTATGCCATGTTAATAGCTAAGATTACTATATCGACG	0.159 log2 normalized fluorescence
CCGGCAGACACGCGGTCTTAATAGCTAAGATTACTATATCGACG	0.8 log2 normalized fluorescence
CCGGCTCACACGTGATATTAATAGCTAAGATTACTATATCGACG	0.75 log2 normalized fluorescence
CCGGCTGACACGTGCATTTAATAGCTAAGATTACTATATCGACG	0.894 log2 normalized fluorescence
CCGGCTGAACCGATGTATTAATAGCTAAGATTACTATATCGACG	0.0618 log2 normalized fluorescence
CCGGCCGACACGTGGAATTAATAGCTAAGATTACTATATCGACG	0.832 log2 normalized fluorescence
CCGGCCGACACGGCGTATTAATAGCTAAGATTACTATATCGACG	0.161 log2 normalized fluorescence
CCGGCACACACGTGGTATTAATAGCTAAGATTACTATATCGACG	0.804 log2 normalized fluorescence
CCGGCTGACTCGTGCTGTTAATAGCTAAGATTACTATATCGACG	0.41 log2 normalized fluorescence
CCGGCAGCCACGTTGTATTAATAGCTAAGATTACTATATCGACG	0.643 log2 normalized fluorescence

Sequence	binding signal
CCGGCAAGCACGTGGTATTAATAGCTAAGATTACTATATCGACG	0.835 log2 normalized fluorescence
CCGGCAGACACATGGTATTAATAGCTAAGATTACTATATCGACG	0.834 log2 normalized fluorescence
CCGGCTGACACGTGGTCTTAATAGCTAAGATTACTATATCGACG	1.02 log2 normalized fluorescence
CCGGCTAACACAAGGTATTAATAGCTAAGATTACTATATCGACG	0.534 log2 normalized fluorescence
CCGGCTGAGGGCTTGTATTAATAGCTAAGATTACTATATCGACG	0.0447 log2 normalized fluorescence
CCGGCAGCTACGTGGTATTAATAGCTAAGATTACTATATCGACG	0.389 log2 normalized fluorescence
CCGGCTGAAAAGGGGTATTAATAGCTAAGATTACTATATCGACG	0.161 log2 normalized fluorescence
CCGGCTGCCATGTGGGATTAATAGCTAAGATTACTATATCGACG	0.899 log2 normalized fluorescence
CCGGCTGAACCAACGTATTAATAGCTAAGATTACTATATCGACG	0.302 log2 normalized fluorescence
CCGGCTCTCACGTGGTATTAATAGCTAAGATTACTATATCGACG	0.891 log2 normalized fluorescence
CCGGCTGAAACCGCGTATTAATAGCTAAGATTACTATATCGACG	0.25 log2 normalized fluorescence
CCGGCAGAAACGCGGTATTAATAGCTAAGATTACTATATCGACG	0.575 log2 normalized fluorescence
CCGGCTGATGTTAGGTATTAATAGCTAAGATTACTATATCGACG	0.122 log2 normalized fluorescence
CCGGCGTACACGTGGTCTTAATAGCTAAGATTACTATATCGACG	0.89 log2 normalized fluorescence
CCGGCTCACACGTGGGCTTAATAGCTAAGATTACTATATCGACG	0.832 log2 normalized fluorescence
CCGGCTGACACGCGCTATTAATAGCTAAGATTACTATATCGACG	0.811 log2 normalized fluorescence
CCGGCTGAGTGAGGGTATTAATAGCTAAGATTACTATATCGACG	0.097 log2 normalized fluorescence
CCGGCCGACACGTTGTATTAATAGCTAAGATTACTATATCGACG	0.656 log2 normalized fluorescence
CCGGCAGAGACGTGGTATTAATAGCTAAGATTACTATATCGACG	0.387 log2 normalized fluorescence

Sequence	binding signal
CCGGCCTTCACGTGGTATTAATAGCTAAGATTACTATATCGACG	0.765 log2 normalized fluorescence
CCGGCTGAGACGCGGTTTTAATAGCTAAGATTACTATATCGACG	0.131 log2 normalized fluorescence
CCGGCTGAGTAGTGGTATTAATAGCTAAGATTACTATATCGACG	0.0775 log2 normalized fluorescence
CCGGCCGACACATGGTTTTAATAGCTAAGATTACTATATCGACG	0.635 log2 normalized fluorescence
CCGGCCTACACGTGGTGTTAATAGCTAAGATTACTATATCGACG	0.779 log2 normalized fluorescence
CCGGCTGAAACAACGTATTAATAGCTAAGATTACTATATCGACG	0.159 log2 normalized fluorescence
CCGGCGTTCACGTGGTATTAATAGCTAAGATTACTATATCGACG	0.664 log2 normalized fluorescence
CCGGCATACACGTGGTATTAATAGCTAAGATTACTATATCGACG	0.842 log2 normalized fluorescence
CCGGCGGACACGAGGTATTAATAGCTAAGATTACTATATCGACG	0.562 log2 normalized fluorescence
CCGGCTGACACGTGTGTTTAATAGCTAAGATTACTATATCGACG	0.7 log2 normalized fluorescence
CCGGCTGACCCGTGGTTTTAATAGCTAAGATTACTATATCGACG	0.466 log2 normalized fluorescence
CCGGCTGACACGTGTTCTTAATAGCTAAGATTACTATATCGACG	0.738 log2 normalized fluorescence
CCGGCTCTCACGTGGTCTTAATAGCTAAGATTACTATATCGACG	0.836 log2 normalized fluorescence
CCGGCTGACCGGGTGTATTAATAGCTAAGATTACTATATCGACG	0.119 log2 normalized fluorescence
CCGGCTGAAAGCATGTATTAATAGCTAAGATTACTATATCGACG	0.491 log2 normalized fluorescence
CCGGCGGGCACGTGGTATTAATAGCTAAGATTACTATATCGACG	0.738 log2 normalized fluorescence
CCGGCTGATATAATGTATTAATAGCTAAGATTACTATATCGACG	0.0653 log2 normalized fluorescence
CCGGCTGACTTCAGGTATTAATAGCTAAGATTACTATATCGACG	0.148 log2 normalized fluorescence
CCGGCTCACATGTGGTATTAATAGCTAAGATTACTATATCGACG	0.918 log2 normalized fluorescence
